# Screen size: about 210,000 compounds; about 730 (0.35%) were called active. Where a call stands in place of a potency, no number is given. About 1% were inconclusive and are not listed. The call rests on the fitted dose curve; in most records, active means well fitted inhibition curve with a large enough effect; inconclusive means small, poorly fitted or top-dose-only effect; inactive means no such curve, though single readings can be large or run the other way. The full list was thinned out, with actives kept by preference.
# Experiment: qHTS Assay for Identifying the Cell-Membrane Permeable IMPase Inhibitors: Potentiation with Lithium;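 further: IP1 builds up when IMPase is blocked and the TR-FRET signal falls; nearly all actives have a fitted effect of over 50% in size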
# Settings: CHO-M1 cells, IP1 TR-FRET (IP-One), carbachol + lithium; series mostly up to 59.4 µM
# From the text: NIH Chemical Genomics Center [NCGC]
# NIH Molecular Libraries Probe Production centers Network [MLPCN]
# Assay Submitter (PI): Wei Zheng
# Lithium has been widely used for the treatment of bipolar disorder. But lithium has a narrow therapeutic index and it can cause side effects such as thirst, weight gain, tremor, polyuria and memory problems. Although the mechanism for lithium action in treatment of bipolar disorder is still not fully understood, inhibition of inositol monophosphatase (IMPase) and the subsequent depletion of the inositol pool in living cells have been implicated as the primary therapeutic benefit of lithium therapy. Therefore, a selective IMPase inhibitor with reduced side effects might be a good drug candidate to replace lithium for the treatment of bipolar disorder. Several IMPase inhibitors have been discovered previously. However, they are not suitable for therapeutic use because of their poor cell membrane penetrability or oral bioavailability; the development of new cell-permeable IMPase inhibitors is needed.
# IMPase catalyzes the hydrolysis of inositol-1-phosphate (IP1) to release free inositol. Binding of an agonist to a Gq coupled GPCR results in the activation of PLC, which hydrolyzes the PIP2 to form inositol-1,4,5-trisphosphate (IP3) and diacyl glycerol (DAG). While DAG activates protein kinase C (PKC), IP3 triggers the elevation of intracellular free Ca2+. The IP3 is very rapidly inactivated by hydrolysis to IP2, IP1 and then inositol by a series of enzymes including IMPase. Free inositols are used for synthesis of PI and thus start another inositol cycle.
# To identify new cell-permeable IMPase inhibitors, we developed a cell-based IMPase assay in which the cytosolic IP1 is measured by a time-resolved fluorescence resonance energy transfer (TR-FRET) assay. In this assay, an IP1 specific antibody is used to detect the labeled IP1 tracer. When the cell lysate contains the elevated IP1 due to the inhibition of IMPase, the TR-FRET between the labeled antibody and IP1 tracer is disrupted resulting in a reduction in the total signal. Since the TR-FRET is used, this cell-based assay is a homogenous assay without cell wash and medium change that is suitable for assay miniaturization and HTS. In this particular assay, a small amount of lithium is added to potentiate the response of weak activators.
# NCGC Assay Protocol Summary:
# A Chinese hamster ovary (CHO) cell line stably expressing the M1 receptor (CHO-M1) was obtained from ATCC and maintained in F-12 Kaighn's media (Invitrogen, Carlsbad, CA) supplemented with 10 % FBS, 100 units/ml penicillin, 100 ug/ml streptomycin and 250 ug/ml geneticin at 37C, 5% CO2 in a humidified atmosphere. Before the assay, aliquots of cells were frozen and stored at -135C. The assay was performed in 1536-well format. Data are reported for both the ratio of the two emission wavelengths, and also for the component 'donor' channel, Em2=620. […] AC50 values were determined from concentration-response data modeled with the standard Hill equation.
# (1) Frozen CHO-M1 cells were thaw, washed once with fresh media and resuspended in F12K media containing 10% FBS, 100 units/ml penicillin and 100 ug/ml streptomycin. Cells were plated at 4ul/well (2000 cells) in white, tissue culture treated 1536-well plates, and then cultured at 37C, 5 % CO2 for 16 to 30 hours.
# (2) Add 23 nl/well of compound in DMSO solution. The final titration for each compound was between 0.6 nM and 46 uM.
# (4) Incubation at 37C, 5 % CO2 for 30 min.
# (5) Add 1 ul/well of d2-conjugated IP1 (d2-IP1) and 1 ul/well of Eu+ cryptate conjugated anti-IP1 antibody (Eu+-Ab) prepared in the cell lysis buffer, both from the IP-One kit (Cisbio, MA).
# (6) Incubate at room temperature for 10 minutes.
# (7) Detect the assay plate (Ex = 320, Em1 =665 and Em2 620) in a ViewLux plate reader.
# Potency means the concentration at half of the fitted maximal effect.
row,Structure (SMILES),Potency
1,CC(C)(c1ccccc1)c1ccc(O)cc1,inactive
2,O=C(O)C(=O)Cc1ccc2c(c1)OCO2,inactive
3,CC[C@@](O)(C(=O)O)c1cc2n(c(=O)c1CO)Cc1cc3ccccc3nc1-2,inactive
4,CC(=O)c1c(O)c(C)c(O)c(Cc2c(O)c3c(c(C(=O)/C=C\c4ccccc4)c2O)OC(C)(C)C=C3)c1O,inactive
5,O=C(CN1CCN(S(=O)(=O)c2ccc3ccccc3c2)CC1)NC(=O)NC1CCCCC1,inactive
6,CN(C)C1C(=O)C(C(N)=O)=C(O)[C@@]2(O)C(=O)C3=C(O)c4c(O)cccc4[C@@](C)(O)C3C[C@@H]12 (stereo not given in full),10 µM (active)
7,c1ccc(Cc2nn3c(Cn4cnc5ccccc54)nnc3s2)cc1,inactive
8,COc1cc(C(c2c(O)c3ccccc3oc2=O)c2c(C)n(C)n(-c3ccccc3)c2=O)ccc1O (stereo not given),inactive
9,CCC(=O)CC(c1ccc([N+](=O)[O-])cc1)c1c(O)c2ccccc2oc1=O (stereo not given),inactive
10,CN(C)[C@@H]1C(=O)C(C(N)=O)=C(O)[C@@]2(O)C(=O)C3=C(O)c4c(O)cccc4[C@@](C)(O)C3CC12 (stereo not given in full),8.91 µM (active)
11,CC[N+](C)(CC)CCC[n+]1c(-c2ccccc2)c2cc(N)ccc2c2ccc(N)cc21,inactive
12,Clc1ccccc1,inactive
13,O=c1oc2ccccc2c(O)c1C(c1ccccc1O)c1c(O)c2ccccc2oc1=O,10 µM (active)
14,c1ccc(N2CC[C@@]3(CCCNC3)C2)nc1,inactive
15,O=P(O)(O)C(O)c1ccc2ccccc2c1 (stereo not given),inactive
